Assay outcomes (PubChem BioAssay)
KB-V1 MDR tox: kills drug-selected multidrug resistant KB-V1 cells; hit rate 3.4% among 400,000; Potency, µM (titrated, usually from 46.1 µM), hits mostly cytotoxic; KB-V1 MDR cells viability, CellTiter-Glo, 72 h; further: on the % scale 0 is the no-effect control and ±100 the full control effect; nearly all actives have a fitted effect of over 60% in size
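Compound-treated KB-V1 multidrug-resistant cells, 72 h, 37 degrees C; viability by CellTiter-Glo. Fitted qHTS curves give the values.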
SW480 rereplic: inducers of DNA re-replication in SW480 colon cancer cells | hit rate 1.8% among 340,000 | Potency, µM (doses to about 46.1 µM), inactives show top-dose re-replication activation, hits mostly activators | AID 624297 | SW480 DNA re-replication, Hoechst DNA content imaging, 48 h; further: % of control where 0% means no effect; nearly all actives have a fitted effect of over 55% in size
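Hoechst fluorescence of nuclei (405 nm excitation, 500-530 nm emission) measured by plate-scanning imager after 48 hr compound exposure at 37 C; re-replication scored as increased number of nuclei with elevated intensity.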
HT1080 IDH1KD tx: kills HT-1080 cells with IDH1 knockdown; Potency, µM (top dose mostly 46.1 µM), for the others: at the top dose activity, negative = toxicity, usual class: cytotoxic; AID 686971; HT-1080 IDH1 knockdown viability, ATP luminescence, 48 h; hit rate 2% among 360,000;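 further: 0% = DMSO wells and -100% = cell-free medium wells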
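Using the IDH1-knockdown HT-1080 line run in the same batch and compound series as the NT line, viability after 48 h at 37 °C was determined by CellTiter-Glo luminescence and expressed as % activity.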
MCF10A rereplic: DNA re-replication induction in MCF 10a cells; MCF 10A DNA re-replication, Hoechst nuclear intensity, 48 h; Potency, µM (doses to about 46.1 µM), for the others: at the highest dose activity, positive = re-replication, most hits filed as activators; hit rate 2.9% among 350,000; AID 624296; further: % of control where 0% means no effect; nearly all actives have a fitted effect of over 50% in size
KB-3-1 tox: kills parental KB-3-1 adenocarcinoma cells; KB-3-1 viability, CellTiter-Glo ATP luminescence, 72 h; Potency, µM (doses to about 46.1 µM), usual class: cytotoxic; hit rate 1.4% among 400,000; AID 1347075; further: on the % scale 0 is the no-effect control and ±100 the full control effect; nearly all actives have a fitted effect of over 60% in size
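Cells are dispensed, compounds pinned in, plates held at 37 °C for 72 h, then CellTiter-Glo is added and luminescence read after 10 minutes. Cell line: parental KB-3-1 in phenol-red-free DMEM, 10% FBS.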
HT1080NT lethal: kills 2HG-producing HT-1080-NT fibrosarcoma cells; HT-1080-NT fibrosarcoma viability, CellTiter-Glo ATP luminescence, 48 h; Potency, µM (doses to about 46.1 µM), for the others: at the highest dose activity, negative = less viability, most hits filed as cytotoxic; hit rate 1.6% among 360,000;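 further: NT is the 2HG producing partner of a matched IDH1 knockdown line; 0% = DMSO-treated cells and -100% = media-only wells without cells; nearly all actives have a fitted effect of over 55% in size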
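Viability by CellTiter-Glo luminescence after 48 h compound exposure at 37C of HT-1080-NT cells (750/well, RPMI, 5% FBS). % activity scaled between DMSO wells and medium-only wells, then curve-fitted and categorized by curve class.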
Starred values were filed as active, the others as inactive; i = inactive; ? = inconclusive; nt = no result given; [ ] = remark or other dose. This is a sample that favours compounds with a hit; in the whole collection about 8% have one here. The call rests on the fitted dose curve; in most records, active means well fitted curve in the direction sought with a large enough effect; inconclusive means small, poorly fitted or top-dose-only effect, or another doubt; inactive means no such curve, though single readings can be large; an effect the other way counts as inactive or inconclusive. Potency means the concentration at half of the fitted maximal effect.

SMILES | KB-V1 MDR tox | SW480 rereplic | HT1080 IDH1KD tx | MCF10A rereplic | KB-3-1 tox | HT1080NT lethal
COCCNC(=S)NCCc1ccc(Cl)cc1Cl | i | 16.4µM* | -26.8% | 1.4% | i | -19.3%
O=C1C2C3C=CC(C3)C2C(=O)N1c1ccc(N2CCN(c3ccccn3)CC2)c([N+](=O)[O-])c1 (centres undefined) | 10.3µM* | ? | -17.1% | ? | i | ?
Cc1ccc(OCc2ccc(C(=O)N3CCOCC3)cc2)cc1C | 18.4µM* | -6.0% | -2.9% | -4.6% | i | ?
CC(Oc1ccc(F)cc1)C(=O)N1CCC(c2nc3ccccc3s2)CC1 (centres undefined) | 8.2µM* | nt | nt | nt | i | nt
CCOC(=O)c1sc(NC(=O)c2ccc(S(=O)(=O)N3CCCCC3)cc2)nc1-c1ccccc1 | ? | -3.1% | 11.7% | -5.9% | i | 11.2%
Nc1c(C(=O)Nc2ccc(Br)cc2)sc2nc(-c3ccco3)ccc12 | 5.17µM* | ? | -23.3% | 5.17µM* | i | -25.0%
CCOc1ccccc1NC(=O)c1ccccc1-c1nc(-c2ccccc2)no1 | 8.2µM* | 23.1µM* | -22.9% | 26.3% | ? | -8.1%
COCCNC(=O)CSC1=N/C(=C/c2ccc(Cl)c(Cl)c2)C(=O)N1c1ccccc1F | i | ? | ? | 9.2µM* | i | ?
CCSc1nnc(NC(=O)CSc2nccn2-c2cc(C)cc(C)c2)s1 | i | -4.5% | 12.7% | 11.6% | i | 18.8%
COc1ccc(C(=O)Nc2ccc(Cl)c(S(=O)(=O)N3CCOCC3)c2)cc1 | 7.31µM* | 3.3% | -4.0% | ? | ? | 3.66µM*
CC(=O)Nc1ccc(C(=O)Nc2ccc(-c3nc4ccccc4[nH]3)cc2)cc1 | ? | nt | nt | nt | i | nt
COc1cc(C(=O)OCc2cc(=O)n3ccsc3n2)cc(OC)c1OC | i | nt | nt | nt | ? | nt
CCOC(=O)c1cc(C)sc1NC(=O)c1ccc(Cl)s1 | i | 1.3% | 21.3% | 3.26µM* | i | ?
NCCc1c(-c2ccccc2)n(-c2ccccc2)c2ccccc12 | ? | ? | 20.6µM* | ? | i | 14.6µM*
CN(C)c1ccc(/C=C/c2ccc3cc(F)ccc3n2)cc1 | i | nt | nt | nt | i | nt
Cc1cc(C)c(NC(=O)CSc2nc3ccccc3c3nc(-c4ccccc4)nn23)c(C)c1 | i | nt | nt | nt | i | nt
CCOC(=O)Cc1csc(NC(=O)c2ccc(Br)o2)n1 | i | -0.9% | 3.7% | -0.4% | i | 12.6%
O=C(c1ccccc1)c1nn(-c2ccccc2)c2nnc(Cc3ccccc3)c(=O)n12 | ? | 18.4µM* | -24.9% | 23.1µM* | ? | -3.2%
O=C(O)COc1ccccc1/C=N/NC(=O)/C(=C\c1ccc2c(c1)OCO2)NC(=O)c1ccccc1 | i | 5.1% | 10.9% | 18.4µM* | i | ?
CSCCC(NC(=O)C1CCC(C)CC1)C(=O)Nc1ccc(NC(C)=O)cc1 (centres undefined) | i | -7.2% | 12.6% | 1.0% | i | 10.8%
O=C(O)CSCC(=O)N1N=C2/C(=C/c3ccccc3)CCCC2C1c1ccccc1 (centres undefined) | i | -3.4% | -2.3% | -10.0% | i | -8.0%
Nc1c(C(=O)Nc2ccc(Cl)cc2)sc2nc(N3CCOCC3)c3c(c12)CCCC3 | i | 15.7% | -3.4% | 2.06µM* | i | 0.8%
CNc1cc[n+](C)c2ccccc12 | ? | nt | nt | nt | i | nt
COc1ccc(-c2cn3c(C)c(C(=O)Nc4cccc(C)n4)sc3n2)cc1 | 20.6µM* | 1.7% | -9.9% | ? | i | -17.7%
Cc1ccccc1CNC(=O)C1CCCN(c2nnc(-n3c(C)ccc3C)s2)C1 (centres undefined) | ? | nt | nt | nt | i | nt
SMILES | KB-V1 MDR tox | SW480 rereplic | HT1080 IDH1KD tx | MCF10A rereplic | KB-3-1 tox | HT1080NT lethal
Cc1ccc2nc(NC(=O)CCNS(=O)(=O)c3ccc(Br)s3)sc2c1 | 18.4µM* | 0.1% | ? | ? | i | ?
CCOc1ccc2nc(NCCCNS(=O)(=O)c3ccc(F)cc3)c(C#N)cc2c1 | i | ? | -12.1% | 2.06µM* | 18.4µM* | -2.1%
CC(Nc1nc(N2CCNCC2)nc2ccccc12)c1ccccc1 (centres undefined) | i | 13.0% | 14.6µM* | 46.1% | i | ?
CCc1ccccc1Nc1nn2c(=O)c3ccc(C(=O)NC4CCC(C)CC4)cc3nc2s1 (centres undefined) | i | nt | nt | nt | i | nt
COc1ccc(NC(=O)c2cc(-c3ccccc3F)no2)cc1 | i | nt | nt | nt | i | nt
O=C(CSc1ccccc1)N/N=C/c1ccccc1O | i | ? | 8.2µM* | 10.4% | i | ?
Cc1cc(C(=O)N2CC=C(c3ccccc3)CC2)c2ccccc2n1 | 1.46µM* | 1.3µM* | 1.64µM* | ? | ? | ?
COc1ccc(C2=NN(C(=O)CSc3ncccn3)C(c3ccc(C)cc3)C2)cc1 (centres undefined) | 23.1µM* | ? | -6.7% | ? | i | -4.7%
COC(=O)[C@@]12C[C@@H](CC(=O)NCc3ccccc3)C(=O)N(CCc3ccc(OC)c(OC)c3)C1=CCC(C)(C)C2 | ? | nt | -3.9% | nt | i | -21.4%
CC(C)C(=O)NC(c1ccc(Cl)cc1Cl)c1ccc2cccnc2c1O (centres undefined) | i | ? | ? | 19.7% | i | ?
CCc1cc(=O)oc2c(C)c(O[C@@H]3O[C@H](CO)[C@@H](O)[C@H](O)[C@H]3O)ccc12 | ? | ? | 0.2% | -1.8% | i | -6.0%
CCc1nc(SCC(=O)N2CC(=O)Nc3ccccc32)c2c(C)c(C)sc2n1 | i | 18.0% | 7.7% | 17.0% | i | 1.9%
CN(Cc1cnn(Cc2ccccc2)c1)C(=O)c1cccc(S(=O)(=O)N2CCOCC2)c1 | i | 18.4µM* | ? | ? | 14.6µM* | ?
COc1cc(Cl)c(C)cc1NC(=O)c1cnc(N2CCOCC2)c2ccccc12 | i | nt | nt | nt | ? | nt
COc1ccc2[nH]c(=O)c(CN(Cc3nnnn3Cc3ccco3)C3CCCCC3)cc2c1 | i | ? | 0.0% | 30.0% | ? | -0.1%
CCCOc1ccc(C(=O)NC(=S)Nc2nc(C)c(C(=O)N(C)C)s2)cc1 | 20.6µM* | -7.9% | -19.5% | 0.3% | i | ?
Cc1ccc(S(=O)(=O)Nc2cccc(C(=O)NCc3cccnc3)c2)cc1F | i | 6.51µM* | 6.51µM* | 2.91µM* | 7.31µM* | ?
O=[N+]([O-])c1cc(-c2ncccn2)c([N+](=O)[O-])s1 | ? | 20.6µM* | 20.6µM* | 7.31µM* | 16.4µM* | 16.4µM*
CC(=O)c1cccc(-c2ccnc3c2CC(C(=O)NCc2ccc(F)c(F)c2)O3)c1 (centres undefined) | ? | nt | ? | nt | 5.17µM* | ?
